Assay outcomes from PubChem.
C diff growth: C. difficile growth inhibition; Clostridium difficile clinical isolate growth, OD600, 24 h; active compounds read low; growth activity, negative = inhibition, % at 16 µg/mL (by protocol); 86,000 tested, 0.25% active;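 active = mean growth activity at or below -80% and every replicate also at or below -80%; inconclusive = mean at or below -80% but some replicate above -80%; inactive = mean growth activity above -80%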
Pf Dd2 inh: P. falciparum Dd2 growth inhibition | 94,000 tested, 2.3% active | SYBR Green, 72 h; active compounds read low | activity change, % at 10 µM | AID 1159554; in the data active = activity change below about -80%; inconclusive = no clear call, values can overlap the other calls
T cruzi growth-1: blocks T. cruzi growth in NIH3T3 culture. T. cruzi beta-gal in NIH3T3, GalScreen luminescence, 90 h. inhibition, % at 8.34 µM. 77,000 tested, 5.9% active;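 active = mean inhibition above about 93%, with at least 55% of replicates each passing it, limit read from the data, passing the limit was not always enough; inconclusive = only one of those two conditions holds; inactive = neither condition holds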
T cruzi growth-2: Trypanosoma cruzi proliferation inhibition; shares compounds with T cruzi growth-1; T. cruzi beta-gal in NIH3T3, GalScreen luminescence, 90 h; inhibition, % at 8.35 µM; 5,600 tested, 72% active;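 active = mean replicate inhibition above about 95% and at least 55% of replicates individually reaching it, limit read from the data; inconclusive = only one of the two criteria is met; inactive = neither criterion is met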
T cruzi growth-3: blocks T. cruzi growth in NIH3T3 host cells | shares compounds with T cruzi growth-1 | T. cruzi beta-gal in NIH3T3, GalScreen luminescence, 90 h | inhibition, % at 2.09 µM | 5,600 tested, 21% active;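 active = mean inhibition above about 95%, with at least 55% of replicates also reaching it, limit read from the data; inconclusive = meets just one of the two conditions; inactive = meets neither condition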
NIH3T3 tox: cytotoxicity in mouse NIH/3T3 fibroblasts | shares compounds with T cruzi growth-1 | NIH/3T3 viability, CellTiter-Glo ATP luminescence, 90 h | cytotoxicity (signal decrease), % at 8.35 µM | 5,600 tested, 14% active | AID 651742;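 active = mean signal decrease across replicates above about 35% based on untreated-well scatter, with enough replicates individually passing, limit read from the data; inconclusive = no rule stated though some were filed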
NIH3T3 tox 2: kills mouse NIH/3T3 fibroblasts; inhibition, % at 24.9 µM; 5,600 tested, 56% active; shares compounds with T cruzi growth-1; AID 651744; NIH/3T3 viability, CellTiter-Glo ATP luminescence, 90 h;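 active = mean loss of cell viability signal at or above a set limit, and enough replicates individually reaching it; inconclusive = meets only the mean limit or only the replicate share; inactive = meets neither condition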
Hits are given with their value; . = inactive; ? = inconclusive; / = not tested or not shown. This is a sample that favours compounds with a hit; in the whole collection about 6.8% have one here.

SMILES | C diff growth | Pf Dd2 inh | T cruzi growth-1 | T cruzi growth-2 | T cruzi growth-3 | NIH3T3 tox | NIH3T3 tox 2
C[C@H](CO)N1C[C@H](C)[C@@H](CN(C)Cc2ccc3c(c2)OCO3)OCCCC[C@H](C)Oc2ccc(NS(=O)(=O)c3cn(C)cn3)cc2C1=O | / | . | . | / | / | / | /
C[C@@H]1CN([C@@H](C)CO)C(=O)Cc2cc(N(C)C)ccc2O[C@H]1CN(C)Cc1ccc(C(=O)Nc2ccccc2N)cc1 | . | . | 96 | 106 | ? | 41 | 82
CO[C@H]1CN(C)C(=O)c2cc(NS(=O)(=O)c3ccccc3F)ccc2OC[C@H](C)NC[C@@H]1C | / | . | . | / | / | / | /
Cc1noc(C)c1NC(=O)N(C)C[C@@H]1Oc2c(NS(=O)(=O)c3c(C)noc3C)cccc2C(=O)N([C@H](C)CO)C[C@@H]1C | . | . | 102 | 102 | . | . | .
COCC(=O)N(C)C[C@@H]1Oc2ncc(C#Cc3ccc(OC)cc3)cc2C(=O)N([C@H](C)CO)C[C@H]1C | . | . | . | / | / | / | /
C[C@@H]1CCCCO[C@H](CN(C)S(=O)(=O)c2ccc(Cl)cc2)[C@H](C)CN([C@@H](C)CO)C(=O)c2cc(NC(=O)Nc3ccc4c(c3)OCO4)ccc2O1 | . | -85.1 | 99.6 | 104.9 | 113.4 | . | .
O=C(C[C@@H]1CC[C@@H](NC(=O)Nc2ccccc2F)[C@@H](CO)O1)NCc1ccc(F)cc1 | . | . | / | / | / | / | /
Cc1noc(C)c1NC(=O)N[C@@H]1CC[C@H](CC(=O)Nc2ccc(-c3ccccc3)cc2)O[C@@H]1CO | / | . | . | / | / | / | /
O=C(Cc1ccccc1)N1CC[C@@H]2[C@H]1c1cc(-c3cccc(F)c3)ccc1N[C@@H]2CO | . | . | . | / | / | / | /
C[C@H](CO)N1C[C@H](C)[C@@H](CN(C)Cc2ccc(Oc3ccccc3)cc2)Oc2c(NC(=O)C3CCCCC3)cccc2C1=O | / | . | ? | 104 | . | . | 104
COCC(=O)Nc1ccc2c(c1)C(=O)N(C)C[C@@H](OC)[C@@H](C)CN(C(=O)NC(C)C)[C@@H](C)CO2 | / | . | . | / | / | / | /
C[C@H](NC(=O)C[C@H]1C[C@@H]2c3cc(NC(=O)C4CCOCC4)ccc3O[C@@H]2[C@H](CO)O1)c1ccccc1 | / | . | . | / | / | / | /
CN1c2ccc(C3=CCCCC3)cc2[C@@H]2[C@@H](CCN2S(=O)(=O)c2ccccc2)[C@@H]1CO | . | . | 105 | 96 | 106 | . | 78
C[C@H](CO)N1C[C@H](C)[C@H](CN(C)S(=O)(=O)c2ccc(C#N)cc2)Oc2ncc(-c3cc4ccccc4o3)cc2C1=O | / | . | . | / | / | / | /
C[C@H](CO)N1C[C@H](C)[C@@H](CN(C)S(=O)(=O)c2cccs2)Oc2ncc(/C=C/c3ccccc3)cc2C1=O | . | . | / | / | / | / | /
CO[C@H]1CN(C)C(=O)c2cc(NC(=O)c3nc4ccccc4s3)ccc2OC[C@H](C)N(Cc2cncnc2)C[C@@H]1C | / | . | . | / | / | / | /
CC(C)CC#Cc1cnc2c(c1)C(=O)N([C@@H](C)CO)C[C@@H](C)[C@@H](CN(C)Cc1ccc(F)cc1)O2 | . | . | ? | 108.4 | . | . | 57.2
Cc1noc(C)c1S(=O)(=O)Nc1ccc2c(c1)C(=O)N([C@@H](C)CO)C[C@H](C)[C@H](CN(C)C(=O)NC(C)C)OCCCC[C@H](C)O2 | . | . | . | / | / | / | /
CNC[C@H]1OCCCC[C@H](C)Oc2ccc(NC(=O)Nc3ccc4c(c3)OCO4)cc2C(=O)N([C@H](C)CO)C[C@@H]1C | . | . | . | / | / | / | /
CN1[C@@H]2c3ccc(/C=C/c4ccccc4)c(=O)n3C[C@@H]2[C@@H](CO)[C@@H]1C(=O)N1CCOCC1 | . | . | . | / | / | / | /
N#Cc1ccc(-c2ccc3c(c2)[C@@H]2[C@@H](CCN2Cc2ccc4c(c2)OCO4)[C@@H](CO)N3)cc1 | -101.8 | . | 101.2 | 105.1 | 102.1 | . | 105.9
C[C@H]1CN([C@@H](C)CO)C(=O)c2cccc(NC(=O)CCCCCC(=O)Nc3ccccc3N)c2O[C@@H]1CN(C)Cc1ccc2c(c1)OCO2 | / | -92.4 | 126.6 | 107.1 | 108.2 | . | 24.9
C[C@@H]1CN([C@@H](C)CO)C(=O)c2cccc(NC(=O)C3CCOCC3)c2O[C@H]1CN(C)Cc1ccc(C(=O)Nc2ccccc2N)cc1 | . | . | 106.9 | 104.8 | . | . | .
C[C@@H]1CCCCO[C@@H](CN(C)Cc2ccc3c(c2)OCO3)[C@H](C)CN([C@@H](C)CO)C(=O)c2cc(NC(=O)Cc3ccccc3)ccc2O1 | . | . | . | / | / | / | /
CC(C)NC(=O)NCC[C@@H]1CC[C@H](NC(=O)c2ccc(F)cc2)[C@H](CO)O1 | / | . | . | / | / | / | /
SMILES | C diff growth | Pf Dd2 inh | T cruzi growth-1 | T cruzi growth-2 | T cruzi growth-3 | NIH3T3 tox | NIH3T3 tox 2
COc1ccc(S(=O)(=O)N(C)C[C@@H]2OCCCC[C@H](C)Oc3ccc(NS(=O)(=O)c4ccc(C)cc4)cc3C(=O)N([C@@H](C)CO)C[C@H]2C)cc1 | . | . | . | / | / | / | /
O=C(c1cccc(F)c1)N1CCCCN2[C@H](CO)[C@@H](c3ccc(/C=C/c4ccccc4)cc3)[C@H]2C1 | . | . | . | / | / | / | /
C[C@H]1CN([C@@H](C)CO)C(=O)c2cc(NS(=O)(=O)c3cn(C)cn3)ccc2O[C@@H]1CN(C)Cc1ccc(C(=O)Nc2ccccc2N)cc1 | / | . | ? | . | . | . | .
C[C@@H]1CN([C@@H](C)CO)C(=O)c2cc(NC(=O)Nc3cccc4ccccc34)ccc2O[C@@H]1CN(C)C(=O)Nc1ccc(C(F)(F)F)cc1 | . | . | . | / | / | / | /
C[C@H]1CN([C@@H](C)CO)S(=O)(=O)c2ccc(C#Cc3ccc(F)cc3)cc2O[C@H]1CN(C)C(=O)NC1CCCCC1 | . | . | . | / | / | / | /
CCCC#Cc1cnc2c(c1)C(=O)N([C@@H](C)CO)C[C@H](C)[C@H](CN(C)C(=O)Nc1ccccc1F)O2 | . | . | . | / | / | / | /
C[C@H](CO)N1C[C@H](C)[C@H](CN(C)Cc2ccccc2)Oc2cc(/C=C/c3ccccc3)ccc2S1(=O)=O | . | . | 102.6 | 100.4 | 100.0 | . | 104.1
CO[C@@H]1CN(C)C(=O)c2cc(NC(=O)Nc3ccccc3F)ccc2OC[C@@H](C)N(CC2CC2)C[C@@H]1C | / | . | . | / | / | / | /
CCCC#Cc1ccc2c(c1)O[C@H](CN(C)C(=O)c1ccncc1)[C@H](C)CN([C@@H](C)CO)S2(=O)=O | . | . | . | / | / | / | /
COc1ccc2c3c([nH]c2c1)[C@@H](CO)N(C(=O)C1CCC1)CC31CCN(Cc2nccs2)CC1 | . | . | / | / | / | / | /
CCCC#Cc1ccc2c(c1)O[C@@H](CN(C)C(=O)C1CC1)[C@@H](C)CN([C@H](C)CO)S2(=O)=O | . | . | . | / | / | / | /
CN(C)C(=O)C[C@@H]1CC[C@@H]2[C@H](COc3ccc(NC(=O)c4ccc(F)c(F)c4)cc3C(=O)N2C)O1 | . | . | . | / | / | / | /
O=C(Nc1cc(Cl)cc(Cl)c1)N[C@@H]1CC[C@@H](CCNS(=O)(=O)c2cccc(F)c2)O[C@@H]1CO | . | . | 146.6 | 104.3 | . | . | 65.1
C[C@H]1CN([C@@H](C)CO)S(=O)(=O)c2ccc(C#CC3CCCC3)cc2O[C@H]1CN(C)Cc1cccnc1 | . | . | 116.6 | 102.7 | . | . | 104.3
COC(=O)c1ccc(CN2CC(=O)N3[C@@H](CO)[C@H](c4ccc(-c5cccnc5)cc4)[C@@H]3C2)cc1 | . | . | / | / | / | / | /
